In PubChem BioAssay (NCI) one finds growth data, which are given here for eight compounds.

The panel holds about 83,000 compounds, 20% with a hit somewhere; the sample as a whole holds those more often.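 How to read the values: 0–100, growth inhibition (40 = 60% inhibited); 0, no net growth; -100 to 0, cell death (-40 = 40% of starting cells died; -100 = all dead).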 A number with no mark means an inactive call. Activity calls are given as the source filed them. Rule for the calls: active = growth percent below 10; inactive = the rest.

Test systems include NCI-H23 lung; NCI-H460 lung; 786-0 renal; DU-145 prostate; MDA-MB-231 breast; SF-268 CNS; SF-539 CNS; M14 melanoma; SNB-75 CNS; PC-3 prostate; UACC-62 melanoma; SK-MEL-28 melanoma; ACHN renal; OVCAR-5 ovarian; OVCAR-3 ovarian; NCI/ADR-RES ovarian; SW-620 colon; MCF7 breast; HCT-116 colon; KM12 colon.
Common to all, as to assay: NCI-60 one-dose screen, 48 h (100 = growth as untreated, 0 = no growth, -100 = all killed)
What all share (details): 10 µM unless noted

For the compound `O=S(=O)(Cl)c1ccccc1` (tested in a mixture with another compound), the growth was 106% with NCI-H23 lung; 103% in the test on NCI-H460 lung; 102% with 786-0 renal; 109% with DU-145 prostate; 117% with MDA-MB-231 breast; 104% in the test on SF-268 CNS. The growth in the test on SF-539 CNS was 102%; in the test with M14 melanoma it was 102%; in the test with SNB-75 CNS, 95.4%; in the test with PC-3 prostate, 103%; in the test with UACC-62 melanoma it was 106%; in the test on SK-MEL-28 melanoma it was 103%. The growth is 93.9% in the test on ACHN renal; 93.7% with OVCAR-5 ovarian; 106% with OVCAR-3 ovarian; 110% in the test on NCI/ADR-RES ovarian; 96.9% in the test with SW-620 colon; 93.1% in the test on MCF7 breast. Further, the growth was 99.4% in the test with HCT-116 colon and 108% in the test on KM12 colon.
`C[C@@H]1O[C@@H](O[C@H]2CC[C@@]3(C)[C@H](CCC4[C@@H]3C(O)C[C@]3(C)[C@@H](c5ccc(=O)oc5)CC[C@]43O)C2)[C@H](O)[C@H](O)[C@H]1O` (some centres undefined): the growth was -78.5% (active) in the test on NCI-H23 lung; -80.7% (active) in the test with NCI-H460 lung; -94.1% (active) in the test on 786-0 renal; -70.1% (active) in the test with DU-145 prostate; -63.7% (active) in the test with MDA-MB-231 breast; -63.1% (active) with SF-268 CNS. Besides, the growth in the test with M14 melanoma is -70.7% (active); with SNB-75 CNS it was -88.3% (active); in the test with PC-3 prostate, -33.3% (active); in the test with UACC-62 melanoma it was -89.6% (active); in the test on SK-MEL-28 melanoma it was -96.1% (active); with ACHN renal, -81.7% (active). The growth with OVCAR-5 ovarian is -92% (active); with OVCAR-3 ovarian it was -46.7% (active); in the test with NCI/ADR-RES ovarian it was -66.8% (active); with SW-620 colon, -79% (active); in the test with MCF7 breast, -59.4% (active); with HCT-116 colon, -79.9% (active). The growth in the test with KM12 colon is -94.2% (active).
Regarding `OB([O][Hg][c]1ccccc1)[O][Hg][c]1ccccc1`, the growth in the test on NCI-H23 lung is -56.2% (active); in the test with NCI-H460 lung it was -21.4% (active); in the test with 786-0 renal it was -76.6% (active); in the test with DU-145 prostate, -73.5% (active); in the test with MDA-MB-231 breast it was -69.8% (active); in the test with SF-268 CNS, -51.2% (active). Besides, the growth in the test on SF-539 CNS is -87.7% (active); in the test on M14 melanoma, -80.9% (active); with SNB-75 CNS, -56% (active); in the test on PC-3 prostate, -60.4% (active); in the test with UACC-62 melanoma, -99.1% (active); in the test with SK-MEL-28 melanoma, -83.2% (active). Besides, the growth with ACHN renal is -95.6% (active); with OVCAR-5 ovarian, -64% (active); with OVCAR-3 ovarian, -89.6% (active); with NCI/ADR-RES ovarian, -18.2% (active); with SW-620 colon it was -48.9% (active); in the test with MCF7 breast, -39.4% (active). For the same compound, the growth is -68.4% (active) in the test with HCT-116 colon and 14.7% in the test with KM12 colon.
Regarding `CN1C(=O)NC(=O)C(N=Nc2ccc(Cl)cc2)C1=O` (centres undefined), the growth is 95.3% in the test on NCI-H23 lung; 102% with NCI-H460 lung; 78.4% in the test on 786-0 renal; 106% with DU-145 prostate; 85.7% in the test with MDA-MB-231 breast; 93.5% in the test on SF-268 CNS. Further, the growth with SF-539 CNS was 101%; in the test with M14 melanoma it was 81.5%; in the test with SNB-75 CNS, 126%; in the test on PC-3 prostate, 94.6%; in the test with UACC-62 melanoma, 49.9%; with SK-MEL-28 melanoma it was 122%. The growth in the test with ACHN renal is 87.9%; in the test on OVCAR-5 ovarian it was 98.9%; in the test on OVCAR-3 ovarian, 105%; in the test with NCI/ADR-RES ovarian, 83.5%; with SW-620 colon, 106%; with MCF7 breast it was 93%. Also, the growth with HCT-116 colon is 93.3%; in the test with KM12 colon, 82.6%.
On to `CCOC(=O)c1cnc(SCc2ccc(Cl)c(Cl)c2)nc1N1CC1`, for which the growth in the test on NCI-H23 lung was 51.1%; in the test on NCI-H460 lung, 41%; in the test on 786-0 renal, 60%; in the test with DU-145 prostate, 66.7%; in the test on MDA-MB-231 breast, 51.7%; in the test on SF-268 CNS, 74.9%. In addition, the growth in the test with SF-539 CNS was 44.1%; with M14 melanoma, 41.8%; in the test with SNB-75 CNS it was 43.1%; in the test on PC-3 prostate it was 51.2%; with UACC-62 melanoma it was 51.1%; with SK-MEL-28 melanoma, 88.5%. The growth in the test on ACHN renal was 44.1%; in the test with OVCAR-5 ovarian it was 82.9%; in the test on OVCAR-3 ovarian it was 54.6%; in the test on NCI/ADR-RES ovarian, 25.2%; with SW-620 colon, 33.8%; in the test on MCF7 breast, 29.3%. Further, the growth in the test on HCT-116 colon is 23.5%; with KM12 colon, 50.5%.
For the compound `Cc1ccc(C[As+](c2ccccc2)(c2ccccc2)c2ccccc2)cc1`, the growth is -11.1% (active) with NCI-H23 lung; 2.34% (active) in the test on NCI-H460 lung; 13.5% with 786-0 renal; 23.8% in the test with DU-145 prostate; 10.6% in the test with MDA-MB-231 breast; 24.1% in the test with SF-268 CNS. Moreover, the growth in the test with SF-539 CNS was 24.1%; in the test on M14 melanoma it was 4.54% (active); with SNB-75 CNS, 15.1%; in the test with PC-3 prostate, 7.95% (active); in the test on UACC-62 melanoma, 8.38% (active); with SK-MEL-28 melanoma, 37.2%. The growth in the test with ACHN renal is 49%; in the test on OVCAR-5 ovarian, 31.8%; with OVCAR-3 ovarian, 13.9%; in the test with NCI/ADR-RES ovarian, 99.2%; in the test on SW-620 colon, 11.9%; in the test on MCF7 breast, 9.14% (active). The growth was 2.52% (active) in the test with HCT-116 colon and 3.2% (active) in the test on KM12 colon.
As for `N#CC1=C(N)Oc2cc3c(cc2C1c1cccs1)OCO3` (centres undefined), the growth is 15.2% in the test with NCI-H23 lung; 15.6% in the test on NCI-H460 lung; 49.5% in the test with 786-0 renal; 15.5% in the test with DU-145 prostate; 41.8% with MDA-MB-231 breast; 47.3% with SF-268 CNS. For the same compound, the growth in the test on SF-539 CNS is 0.18% (active); with M14 melanoma it was 15.1%; in the test on SNB-75 CNS, -14.9% (active); with PC-3 prostate, 24%; in the test on UACC-62 melanoma it was 31.1%; in the test on SK-MEL-28 melanoma it was 37.9%. For the same compound, the growth was 57.4% with ACHN renal; 52.2% in the test with OVCAR-5 ovarian; -15% (active) in the test with OVCAR-3 ovarian; 3.49% (active) with NCI/ADR-RES ovarian; 26.3% with SW-620 colon; 15.7% with MCF7 breast. For the same compound, the growth in the test on HCT-116 colon is 21.2%; in the test on KM12 colon it was 34.2%.
With `CC12CCC(=O)C=C1C(O)CC1C2CCC2(C)C(O)CCC12` (centres undefined), the growth with NCI-H23 lung was 100%; in the test with NCI-H460 lung it was 102%; in the test with 786-0 renal, 115%; in the test on DU-145 prostate, 102%; in the test on MDA-MB-231 breast it was 114%; in the test on SF-268 CNS, 98%. Further, the growth is 98.7% with SF-539 CNS; 105% in the test on M14 melanoma; 94.5% in the test with SNB-75 CNS; 95% in the test with PC-3 prostate; 99.5% in the test with UACC-62 melanoma; 115% with SK-MEL-28 melanoma. The growth is 117% with ACHN renal; 108% in the test on OVCAR-5 ovarian; 103% in the test with OVCAR-3 ovarian; 108% in the test on NCI/ADR-RES ovarian; 109% with SW-620 colon; 97.1% with MCF7 breast. Moreover, the growth in the test on HCT-116 colon is 99%; in the test on KM12 colon, 98.8%.
